Measured values from PubChem BioAssay AID720597 (Broad Institute, 2013).
Results with a measured potency or affinity are listed apart. Active and inactive are the calls of the source.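 The calls were made as follows: active = fitted half-maximal dose no more than twice the top valid tested dose, for compounds that lower signal; inconclusive = fit invalid, or curve flat with activity between -70 and -30; inactive = potency past limit, curve flat within ±30, or signal increasing.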

Biological target: NAD-dependent protein deacylase sirtuin-5, mitochondrial (Homo sapiens) (UniProt Q9NXA8)
Sequence (Q9NXA8 whole entry, looked up): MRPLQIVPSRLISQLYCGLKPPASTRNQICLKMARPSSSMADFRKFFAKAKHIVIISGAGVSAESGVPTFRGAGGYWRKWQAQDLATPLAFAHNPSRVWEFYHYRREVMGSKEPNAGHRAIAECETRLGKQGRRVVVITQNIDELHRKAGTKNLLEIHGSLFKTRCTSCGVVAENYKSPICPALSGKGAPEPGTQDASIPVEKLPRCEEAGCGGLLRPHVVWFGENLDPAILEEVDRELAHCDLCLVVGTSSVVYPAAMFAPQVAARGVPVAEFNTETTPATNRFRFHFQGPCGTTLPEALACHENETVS
Experiment: SIRT5 deacylase inhibitors, dose response, biochemical, fluorescence imaging, cherry-pick, set 6 (AID 720597);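 also: lower AMC signal can also come from blocking the trypsin step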
Settings: Purified SirT5, succinyl-peptide-AMC/trypsin fluorescence; series mostly up to 15 µM

outcome, inactive:
Cc1ccc(S(=O)(=O)Nc2ccc3c(c2)C(=O)N([C@@H](C)CO)C[C@@H](C)[C@H](CN(C)Cc2ccc(C(F)(F)F)cc2)OCCCC[C@@H](C)O3)cc1, CC(C)CC#Cc1cnc2c(c1)C(=O)N([C@H](C)CO)C[C@H](C)[C@H](CN(C)CC1CCOCC1)O2, C[C@@H]1CN([C@H](C)CO)C(=O)c2cc(NS(=O)(=O)c3ccc(F)cc3)ccc2O[C@@H](C)CCCCO[C@@H]1CN(C)CC1CCCCC1, C[C@@H]1CCCCO[C@H](CN(C)Cc2ccc(C(F)(F)F)cc2)[C@@H](C)CN([C@@H](C)CO)C(=O)c2cc(NS(=O)(=O)c3ccc(F)cc3)ccc2O1, C[C@H](CO)N1C[C@H](C)[C@@H](CN(C)C(=O)C2CCOCC2)Oc2ncc(-c3ccccc3)cc2C1=O, COc1ccccc1S(=O)(=O)N(C)C[C@@H]1Oc2cc(C#CCC(C)C)ccc2S(=O)(=O)N([C@@H](C)CO)C[C@@H]1C, C[C@@H]1CN([C@H](C)CO)S(=O)(=O)c2ccc(C#CC3CC3)cc2O[C@@H]1CN(C)Cc1ccccc1F, O=C(c1cnccn1)N1CC(=O)N2[C@H](CO)[C@@H](c3ccc(C4=CCCCC4)cc3)[C@@H]2C1, COc1ccc(S(=O)(=O)N(C)C[C@@H]2Oc3ccc(NC(=O)CCC(F)(F)F)cc3C(=O)N([C@H](C)CO)C[C@H]2C)cc1, C[C@@H]1CCCCO[C@@H](CN(C)Cc2ccc(C(F)(F)F)cc2)[C@H](C)CN([C@H](C)CO)C(=O)c2cc(NS(=O)(=O)c3ccccc3)ccc2O1, O=C(N[C@@H]1CC[C@H](CCNS(=O)(=O)c2ccccc2)O[C@H]1CO)c1cnccn1
